Here are results for 9 compounds from PubChem BioAssay (Tox21).

A short description of assay [1]: qHTS assay to identify small molecule agonists of the TGF-beta/Smad signaling pathway (AID 1346859; active = well fitted activation curve with a large enough effect in the signal ratio in the repeat runs, not every such curve was filed as active; the % refers to the signal ratio; also: series mostly up to about 77 µM). An outline of the steps:
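HEK 293T cells stably carrying a beta-lactamase reporter driven by the Smad binding element were seeded overnight, exposed to DMSO-dissolved compounds for 5 hr at 37 C, 5% CO2, then loaded with FRET substrate for 2 hr at room temperature.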
On the technique in general: In qHTS, concentration-response curves come from the screen itself.

Assay [2] deals with Thyrotropin-releasing hormone receptor (Homo sapiens) (UniProt P34981). In words: qHTS assay to identify small molecule antagonists of the thyrotropin-releasing hormone receptor (TRHR) signaling pathway (AID 1346877; active = well fitted inhibition curve with a large enough effect in the repeat runs, not every such curve was filed as active; also: series mostly up to about 51 µM). Put shortly:
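Antagonism is measured as suppression of the calcium response to 1 nM TRH in TRHR-HEK293 cells that have been dye-loaded for 2 h at 37 °C after overnight plating. Each compound is tested at 15 concentrations in triplicate.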

The target is the same in assay [3]. The assay is described as follows: qHTS assay to identify small molecule agonists of the thyrotropin-releasing hormone receptor (TRHR) signaling pathway (AID 1346891; calls by dose curve; also: series mostly up to about 58 µM). An outline of the steps:
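TRHR-expressing HEK293 cells were plated 18 h at 37 °C/5% CO2, loaded with calcium dye 2 h at 37 °C, then given compound in DMSO; fluorescence was read kinetically for 3 min at 1 s intervals.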

A short description of assay [4]: Human pregnane X receptor (PXR) small molecule agonists, qHTS cell viability counter screen (AID 1346977). Also: nearly all actives have a fitted effect of over 50% in size. An outline of the steps: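 PXR-Luc HepG2 cells in medium with 5% charcoal-stripped FBS were pre-incubated 5hr, then exposed to compounds for 24hr at 37C. Viability was read in the same wells by CellTiter-Fluor fluorescence, reagent added after 23hr with a 1hr incubation.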

A short description of assay [5]: Caspase-3/7 induction in HepG2 cells by small molecules, qHTS assay (AID 1346978). Also: nearly all actives have a fitted effect of over 15% in size. An outline of the steps: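 Wild-type HepG2 cells (2,000/well) were settled 5 h at 37 C, 5% CO2, then exposed to compounds in DMSO for 17 h. Caspase-3/7 activity was read by luminescence 30 min after adding Caspase-Glo 3/7 reagent at room temperature.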
A short description of assay [6]: Caspase-3/7 induction in CHO-K1 cells by small molecules, qHTS cell viability counter screen (AID 1346979). Also: nearly all actives have a fitted effect of over 35% in size. Put shortly:
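Wild-type CHO-K1 cells were seeded at 1,500 per well, rested 5hr at 37 C, then exposed to compounds in DMSO. After 16hr, CellTiter-Fluor reagent was added and fluorescence read 1hr later as the viability measure.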

Assay [7] can be described thus: Caspase-3/7 induction in CHO-K1 cells by small molecules, qHTS assay (AID 1346980). Also: nearly all actives have a fitted effect of over 15% in size. An outline of the steps:
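Wild-type cells were seeded at 1,500 per well and settled 5 hr at 37 C, 5% CO2, then exposed to DMSO-dissolved compounds for 17 hr. Caspase-Glo 3/7 reagent was added, and luminescence was read after 30min at room temperature.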

The nature of assay [8]: Caspase-3/7 induction in HepG2 cells by small molecules, qHTS cell viability counter screen (AID 1346981). Also: series mostly up to about 92 µM; nearly all actives have a fitted effect of over 30% in size. An outline of the steps: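 Cell viability is measured as a cytotoxicity counter screen alongside the Caspase-Glo 3/7 readout in identical wells. Wild-type HepG2 cells are treated with test compounds for 16 hr at 37 C before CellTiter-Fluor addition and a 1-hr incubation.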

Assay [9] has as its target Nuclear receptor subfamily 1 group I member 2 (Homo sapiens) (UniProt O75469). In words: Human pregnane X receptor (PXR) small molecule agonists, qHTS assay (AID 1346982). Also: nearly all actives have a fitted effect of over 35% in size. Put shortly: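 Cells: HepG2 stably carrying PXR-Luc. Medium held 5% charcoal-stripped FBS. Compounds in DMSO added after 5 hr plating, incubated 24 hr, then luminescence quantified with ONE-Glo.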
Assay [10] concerns the target Cytochrome P450 2D6 (Homo sapiens) (UniProt P10635). In words: Cytochrome P450 Family 2 Subfamily D Member 6 (CYP2D6) small molecule antagonists: luciferase reporter qHTS assay (AID 1671196). Also: nearly all actives have a fitted effect of over 50% in size. Also: potency is read from the fitted curve at half-maximal effect. As to activity change, negative = inhibition: series mostly up to about 120 µM. An outline of the steps: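 Enzyme and proluciferin substrate were first combined with test chemical for 10 min at room temperature. Adding NADPH regeneration solution started a 1 h reaction, stopped with luciferin detection reagent and read by luminescence 20 min later.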

Assay [11] concerns the target Cytochrome P450 2C19 (Homo sapiens) (UniProt P33261). The assay is described as follows: Cytochrome P450 Family 2 Subfamily C Member 19 (CYP2C19) small molecule antagonists: luciferase reporter qHTS assay (AID 1671197). Also: nearly all actives have a fitted effect of over 65% in size. Also: potency is read from the fitted curve at half-maximal effect. As to activity change, negative = inhibition: series mostly up to about 120 µM. An outline of the steps:
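P450-Glo CYP2C19 system: enzyme-substrate mix with compound 10 min at room temperature, then NADPH regeneration solution, 1 h at 37C. Proluciferin-to-luciferin conversion detected by luminescence after 20 min with detection reagent; ketoconazole as positive control.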

For assay [12], the target named is Cytochrome P450 2C9 (Homo sapiens) (UniProt P11712). The assay is described as follows: Cytochrome P450 Family 2 Subfamily C Member 9 (CYP2C9) small molecule antagonists: luciferase reporter qHTS assay (AID 1671198). Also: nearly all actives have a fitted effect of over 50% in size. Also: potency is read from the fitted curve at half-maximal effect. As to activity change, negative = inhibition: series mostly up to about 120 µM. An outline of the steps: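 CYP2C9 activity was measured with a P450-Glo proluciferin substrate. Enzyme–substrate mix was held with compound for 10 min at room temperature, then NADPH regeneration solution was added for 1 h at 37C. Luciferin product was read as luminescence.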

Assay [13] concerns the target Voltage-gated inwardly rectifying potassium channel KCNH2 (Homo sapiens) (UniProt Q12809). The assay is described as follows: Human Ether-a-go-go-Related Gene (hERG) channel small molecule antagonists: fluorescence cell-based qHTS assay (AID 1671200).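 Also: hERG-expressing U2OS cells given a thallium stimulus after FluxOR II dye loading; series mostly up to about 77 µM; nearly all actives have a fitted effect of over 50% in size.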 Put shortly: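 U2OS cells expressing the channel were plated at 1000 cells/well, incubated overnight at 37 C, then loaded with FluxOR II thallium-sensitive dye for 1 h at room temperature in the dark, with a further 10 min at room temperature before stimulation.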

For assay [14], the target named is Cytochrome P450 3A4 (Homo sapiens) (UniProt P08684). In words: Cytochrome P450 Family 3 Subfamily A Member 4 (CYP3A4) small molecule antagonists: luciferase reporter qHTS assay (AID 1671201). Put shortly:
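P450-Glo CYP3A4 system with proluciferin substrate; compounds preincubated 10 min RT with enzyme-substrate mix, then NADPH regeneration added for 1 h RT. Detection reagent 20 min, luminescence read as relative luminescence units.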
For orientation: A reporter such as luciferase makes a cellular process visible.

Assay [15] concerns the target Cytochrome P450 1A2 (Homo sapiens) (UniProt P05177). In words: Cytochrome P450 Family 1 Subfamily A Member 2 (CYP1A2) small molecule antagonists: luciferase reporter qHTS assay (AID 1671199). Also: nearly all actives have a fitted effect of over 50% in size. Also: potency is read from the fitted curve at half-maximal effect. As to activity change, negative = inhibition: series mostly up to about 120 µM. An outline of the steps: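 Compounds were incubated with CYP1A2 and a luminogenic proluciferin substrate for 10 min at room temperature before the reaction was started with NADPH regeneration solution. After 1 h, detection reagent was added and light output, proportional to CYP activity, was recorded.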

Values without a mark were called inactive. Results filed as inconclusive are left out. Active and inactive are the calls of the source. Unless noted, calls follow the shape of the dose curve; as a rule, active = well fitted curve in the direction sought with a large enough effect in the repeat runs; inconclusive = weak or mixed curves; inactive = no such curve, though single readings can be large; an effect the other way counts as inactive or inconclusive.
% is scaled to controls: 0 for no effect and ±100 for the full control effect.

Cytochrome P450 2C19 (Homo sapiens), sequence (P33261 whole entry, looked up): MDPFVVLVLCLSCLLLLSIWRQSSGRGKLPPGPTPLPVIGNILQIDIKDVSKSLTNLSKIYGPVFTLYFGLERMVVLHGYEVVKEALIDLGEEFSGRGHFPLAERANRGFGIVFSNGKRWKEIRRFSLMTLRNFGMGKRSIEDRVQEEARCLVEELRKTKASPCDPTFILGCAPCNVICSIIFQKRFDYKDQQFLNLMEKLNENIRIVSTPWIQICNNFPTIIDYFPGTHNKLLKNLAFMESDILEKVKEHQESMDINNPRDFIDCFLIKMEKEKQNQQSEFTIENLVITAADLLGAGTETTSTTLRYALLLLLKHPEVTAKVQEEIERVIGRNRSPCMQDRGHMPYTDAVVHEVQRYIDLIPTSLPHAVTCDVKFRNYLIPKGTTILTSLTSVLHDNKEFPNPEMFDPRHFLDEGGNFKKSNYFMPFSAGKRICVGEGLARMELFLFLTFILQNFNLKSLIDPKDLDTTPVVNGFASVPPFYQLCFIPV
Cytochrome P450 2C9 (Homo sapiens), sequence (P11712 whole entry, looked up): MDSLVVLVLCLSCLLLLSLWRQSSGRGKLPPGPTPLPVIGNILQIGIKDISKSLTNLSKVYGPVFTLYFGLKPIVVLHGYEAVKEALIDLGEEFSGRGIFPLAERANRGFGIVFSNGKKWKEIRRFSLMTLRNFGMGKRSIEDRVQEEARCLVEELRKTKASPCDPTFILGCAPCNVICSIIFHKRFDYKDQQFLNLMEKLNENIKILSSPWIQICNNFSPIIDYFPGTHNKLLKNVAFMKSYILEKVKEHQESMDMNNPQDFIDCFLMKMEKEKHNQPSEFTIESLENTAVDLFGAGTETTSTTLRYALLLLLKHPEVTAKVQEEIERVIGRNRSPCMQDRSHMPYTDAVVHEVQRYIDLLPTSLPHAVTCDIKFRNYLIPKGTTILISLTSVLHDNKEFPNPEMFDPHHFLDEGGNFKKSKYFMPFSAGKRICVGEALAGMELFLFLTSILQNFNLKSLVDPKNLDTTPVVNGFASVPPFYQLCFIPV
Thyrotropin-releasing hormone receptor (Homo sapiens), sequence (P34981 whole entry, looked up): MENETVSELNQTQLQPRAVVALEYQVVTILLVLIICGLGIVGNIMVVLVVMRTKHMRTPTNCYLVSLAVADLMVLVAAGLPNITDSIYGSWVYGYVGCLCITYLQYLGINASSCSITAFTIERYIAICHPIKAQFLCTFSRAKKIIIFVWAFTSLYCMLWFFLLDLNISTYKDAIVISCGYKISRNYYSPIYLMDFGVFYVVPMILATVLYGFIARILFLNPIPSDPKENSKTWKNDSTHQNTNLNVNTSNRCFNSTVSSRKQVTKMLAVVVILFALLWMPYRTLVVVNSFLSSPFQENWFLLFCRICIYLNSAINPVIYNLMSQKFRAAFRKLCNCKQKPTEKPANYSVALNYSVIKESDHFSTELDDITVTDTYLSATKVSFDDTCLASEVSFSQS
Cytochrome P450 3A4 (Homo sapiens), sequence (P08684 whole entry, looked up): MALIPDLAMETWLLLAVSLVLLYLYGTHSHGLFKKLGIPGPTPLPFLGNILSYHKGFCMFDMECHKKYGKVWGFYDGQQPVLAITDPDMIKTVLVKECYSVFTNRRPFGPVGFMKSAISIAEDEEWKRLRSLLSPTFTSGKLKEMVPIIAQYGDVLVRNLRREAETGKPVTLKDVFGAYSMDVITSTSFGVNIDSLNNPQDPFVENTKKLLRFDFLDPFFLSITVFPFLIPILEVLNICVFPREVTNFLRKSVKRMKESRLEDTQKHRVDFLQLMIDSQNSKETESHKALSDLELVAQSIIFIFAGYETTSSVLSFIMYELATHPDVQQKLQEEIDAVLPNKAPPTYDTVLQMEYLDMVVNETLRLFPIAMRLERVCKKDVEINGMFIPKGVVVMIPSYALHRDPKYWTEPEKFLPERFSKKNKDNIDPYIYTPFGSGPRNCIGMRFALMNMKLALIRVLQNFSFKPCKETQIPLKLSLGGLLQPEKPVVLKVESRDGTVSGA
Voltage-gated inwardly rectifying potassium channel KCNH2 (Homo sapiens), sequence (Q12809 whole entry, looked up): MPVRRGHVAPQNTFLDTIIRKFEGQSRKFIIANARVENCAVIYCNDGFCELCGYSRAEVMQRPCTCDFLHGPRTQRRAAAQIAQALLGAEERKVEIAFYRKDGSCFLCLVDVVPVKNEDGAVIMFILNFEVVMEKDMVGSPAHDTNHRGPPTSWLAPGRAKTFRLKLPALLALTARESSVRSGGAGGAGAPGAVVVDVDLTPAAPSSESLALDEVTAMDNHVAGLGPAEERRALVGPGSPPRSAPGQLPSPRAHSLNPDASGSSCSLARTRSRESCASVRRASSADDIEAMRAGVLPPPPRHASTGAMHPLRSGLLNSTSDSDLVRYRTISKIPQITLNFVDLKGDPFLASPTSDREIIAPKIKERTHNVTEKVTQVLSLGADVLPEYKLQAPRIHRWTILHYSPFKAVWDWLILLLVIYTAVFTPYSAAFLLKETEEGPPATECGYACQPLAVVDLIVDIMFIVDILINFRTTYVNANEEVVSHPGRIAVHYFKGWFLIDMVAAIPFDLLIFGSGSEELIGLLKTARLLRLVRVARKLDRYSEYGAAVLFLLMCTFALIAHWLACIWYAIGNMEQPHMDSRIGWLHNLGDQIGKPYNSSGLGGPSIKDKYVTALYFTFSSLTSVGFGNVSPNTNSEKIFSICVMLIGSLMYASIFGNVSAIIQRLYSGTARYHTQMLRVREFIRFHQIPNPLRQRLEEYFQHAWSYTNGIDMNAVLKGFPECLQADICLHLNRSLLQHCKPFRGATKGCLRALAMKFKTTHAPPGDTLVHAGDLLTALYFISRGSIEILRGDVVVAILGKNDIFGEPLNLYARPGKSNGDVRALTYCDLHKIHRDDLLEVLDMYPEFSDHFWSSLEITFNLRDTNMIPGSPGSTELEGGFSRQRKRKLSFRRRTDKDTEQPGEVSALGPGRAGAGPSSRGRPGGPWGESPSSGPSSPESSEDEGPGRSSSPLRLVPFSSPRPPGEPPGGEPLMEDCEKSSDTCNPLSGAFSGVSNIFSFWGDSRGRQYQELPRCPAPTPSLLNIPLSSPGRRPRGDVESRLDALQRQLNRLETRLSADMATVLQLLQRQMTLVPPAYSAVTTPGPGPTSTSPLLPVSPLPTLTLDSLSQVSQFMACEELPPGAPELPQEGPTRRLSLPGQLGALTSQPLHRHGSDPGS
Nuclear receptor subfamily 1 group I member 2 (Homo sapiens), sequence (O75469 whole entry, looked up): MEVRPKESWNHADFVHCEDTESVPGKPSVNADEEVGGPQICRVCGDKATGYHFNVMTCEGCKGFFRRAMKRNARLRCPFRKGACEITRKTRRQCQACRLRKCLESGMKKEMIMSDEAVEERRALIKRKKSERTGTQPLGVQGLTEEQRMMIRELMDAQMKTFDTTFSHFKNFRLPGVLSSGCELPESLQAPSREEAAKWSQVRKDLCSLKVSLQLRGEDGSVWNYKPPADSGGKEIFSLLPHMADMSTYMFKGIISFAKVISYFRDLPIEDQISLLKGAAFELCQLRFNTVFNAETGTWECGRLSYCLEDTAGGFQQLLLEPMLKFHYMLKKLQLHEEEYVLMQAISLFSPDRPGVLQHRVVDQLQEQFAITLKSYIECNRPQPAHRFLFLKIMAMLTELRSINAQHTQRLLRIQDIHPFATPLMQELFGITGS
Cytochrome P450 2D6 (Homo sapiens), sequence (P10635 whole entry, looked up): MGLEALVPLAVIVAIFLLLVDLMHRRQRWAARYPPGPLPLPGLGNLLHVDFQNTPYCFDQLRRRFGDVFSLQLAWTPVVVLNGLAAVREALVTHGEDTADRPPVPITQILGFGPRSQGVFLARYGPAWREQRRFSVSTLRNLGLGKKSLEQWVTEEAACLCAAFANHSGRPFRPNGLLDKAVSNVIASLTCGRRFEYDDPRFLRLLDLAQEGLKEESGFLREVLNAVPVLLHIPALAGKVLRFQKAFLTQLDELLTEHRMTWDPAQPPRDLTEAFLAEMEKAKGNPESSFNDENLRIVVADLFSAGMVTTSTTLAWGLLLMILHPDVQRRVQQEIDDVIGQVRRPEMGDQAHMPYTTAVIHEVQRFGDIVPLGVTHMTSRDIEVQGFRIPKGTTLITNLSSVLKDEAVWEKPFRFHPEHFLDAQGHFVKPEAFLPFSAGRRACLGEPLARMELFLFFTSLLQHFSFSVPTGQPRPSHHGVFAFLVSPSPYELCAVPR
Cytochrome P450 1A2 (Homo sapiens), sequence (P05177 whole entry, looked up): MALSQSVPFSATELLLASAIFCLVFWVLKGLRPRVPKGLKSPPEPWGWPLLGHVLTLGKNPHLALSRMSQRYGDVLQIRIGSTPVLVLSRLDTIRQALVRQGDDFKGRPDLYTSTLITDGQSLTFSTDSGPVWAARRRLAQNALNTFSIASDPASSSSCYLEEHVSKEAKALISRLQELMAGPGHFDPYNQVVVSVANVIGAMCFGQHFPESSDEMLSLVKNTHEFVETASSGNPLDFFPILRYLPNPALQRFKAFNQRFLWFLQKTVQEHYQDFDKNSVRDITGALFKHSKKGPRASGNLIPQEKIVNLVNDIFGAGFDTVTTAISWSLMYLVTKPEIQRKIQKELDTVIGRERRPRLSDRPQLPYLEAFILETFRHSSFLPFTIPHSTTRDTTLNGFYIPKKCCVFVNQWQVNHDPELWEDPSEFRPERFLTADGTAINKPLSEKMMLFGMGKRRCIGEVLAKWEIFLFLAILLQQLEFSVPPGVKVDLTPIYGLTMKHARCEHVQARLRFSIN

Turning to `CO/N=C(\C(=O)O)c1csc(NC(=O)CCl)n1`, the call in assay [1], in assay [2], in assay [4], in assay [5], in assay [7] and in assay [8] was inactive. Moreover, the Potency result in [3], in assay [6], in assay [9], in [10], in assay [11] and in [12] was “inactive” in each case. In addition, the Potency entry in assay [13] and in assay [14] was “inactive” throughout.

As for `NC[C@H]1O[C@H](O[C@H]2[C@H](O)[C@@H](O[C@H]3O[C@H](CO)[C@@H](O)[C@H](N)[C@H]3O)[C@H](N)C[C@@H]2N)[C@H](N)[C@@H](O)[C@@H]1O`, the values for the activation in [1], in [3] and in assay [9] were 3.2% [at 15.8 µM], -0.0664% [at 11.8 µM] and -6.93% [at 19 µM], respectively. Moreover, the activity, negative = inhibition in assay [2] is -3.11% [at 10.5 µM]. Moreover, the activity change, negative = cytotoxicity is 11% [at 19 µM] in assay [4], 1.7% [at 19 µM] in assay [6] and 0.336% [at 19 µM] in assay [8]. Moreover, in [5], the caspase activation is -1.91% [at 19 µM]. The caspase-3/7 activation in assay [7] was -0.57% [at 19 µM]. The activity change, negative = inhibition is 0.727% [at 23.6 µM] in assay [10], 16.5% [at 23.6 µM] in assay [12] and 1.37% [at 15.8 µM] in [13].

In the case of `CCN(CC)CC`, the compound was called inactive in [1], in assay [2], in assay [4], in [5], in assay [7] and in [8]. For the same compound, the Potency entry in assay [3], in assay [6], in [9], in assay [15], in assay [13] and in assay [14] was “inactive” in each case. Further, the Potency in assay [10] is 23.6 µM (active).

For the compound `O=C1Nc2ccccc2C1=O`, the compound was called inactive in assay [1], in [2], in assay [4], in [5], in [7] and in assay [8]. Moreover, the Potency result in assay [3], in assay [6], in assay [9], in assay [10], in [12] and in [13] was “inactive” each time. Besides, the Potency entry in assay [14] was “inactive”. For the same compound, the Potency in assay [15] is 39.6 µM (active).

Turning to `CC(=O)O[C@@H]1CC2C3CCc4cc(OC(=O)c5ccccc5)ccc4C3CCC2(C)[C@H]1OC(C)=O` (some centres undefined), the compound was called inactive in [1], in [2], in assay [4], in [5], in [7] and in assay [8]. The Potency entry in [3], in assay [6], in assay [9], in assay [10], in assay [11] and in assay [14] was “inactive” throughout. Further, the Potency in [12] was 11 µM (active).

For the compound `CCCCNCC`, the result in assay [1], in assay [2], in assay [4], in assay [5], in assay [7] and in [8] was inactive. Also, the Potency result in assay [3], in [6], in assay [9], in assay [10], in assay [13] and in [14] was “inactive” throughout. The Potency in [11] was 27.2 µM (active); in [15], 19.3 µM (active).

Take `CC12CCCC=C1C(=O)OC2=O` (centres undefined): the result in [1], in [2], in assay [4], in assay [5], in [7] and in assay [8] was inactive. Further, the Potency entry in assay [3], in [6], in assay [9], in [10], in assay [11] and in [13] was “inactive” throughout. The Potency entry in assay [14] was “inactive”.

For the compound `CN(C)c1cc(NC(=O)CNC(C)(C)C)c(O)c2c1C[C@H]1C[C@H]3[C@H](N(C)C)C(=O)C(C(N)=O)=C(O)[C@@]3(O)C(=O)C1=C2O`, the compound was classed as inactive in assay [1], in assay [2], in assay [4], in assay [5], in assay [7] and in [8]. Moreover, the Potency entry in assay [3], in [6], in [9], in [13] and in [14] was “inactive” throughout. Moreover, the Potency in assay [11] was 21.9 µM (active).

`CCCCCCCCS(=O)(=O)O`: the outcome in [1], in assay [2], in assay [4], in assay [5], in assay [7] and in assay [8] was inactive. For the same compound, the Potency result in assay [3], in assay [6], in [9], in [10], in assay [11] and in assay [15] was “inactive” each time. The Potency result in assay [13] and in assay [14] was “inactive” throughout.
